Experimental data from PubChem BioAssay.
Active and inactive are the calls of the source.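 How the source made its calls, unless noted: active means inhibition at or above 50% at 10 µM; inactive means inhibition below 50%.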

Key:
[1] = inhibitors of TNFa-induced NFkB p65 translocation, primary screen, imaging, HUVEC, MLSMR starter and 10KST1 sets (AID 438;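 active means inhibition above 20% together with a positive visual image hit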;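 further: compound added about 3h40 before a 20 min TNFalpha stimulation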;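 on inhibition: signal is the nuclear over cytoplasmic p65 intensity ratio per well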); settings: HUVEC TNFa-induced p65 nuclear translocation; cell count: measured here: nuclei count (cytotoxicity indicator), at 2.08 µM; inhibition: at 2 µM, stronger effect = higher value, 0% TNFa-plus-vehicle, 100% no-TNFa wells
[2] = reduction of polyQ htt aggregates in cells – imaging, exon1htt(103Q)mCFP cells, high-content imaging, primary screen (AID 483;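 active means visual image review flags a hit and inhibition of aggregation exceeds 20%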;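 further: compound exposure lasted 3 days before fixation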;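 on nuclei count: percent of the per-plate median nuclei count of sample wells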); settings: exon1htt(103Q)mCFP cell line, aggregate imaging, at 2 µM; inhibition of aggregation: stronger effect = higher value; nuclei count: measured here: cell count, toxicity
[3] = endothelial E-selectin expression blockers – imaging, HUVEC, immunofluorescence, MLSMR starter and 10KST1 sets, primary screen (AID 487;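 active means visually confirmed hit in the image check and inhibition above 20%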;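 on inhibition: signal is fraction of cell area covered by stained E-selectin grains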;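 on nuclei count: 100% = median nuclei count of all wells on the same plate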); settings: HUVEC TNFalpha-induced E-selectin immunofluorescence imaging, at 2 µM; inhibition: stronger effect = higher value; nuclei count: measured here: cell number, toxicity
[4] = biological target: Voltage-gated potassium channel subunit beta-2 (Rattus norvegicus) (UniProt P62483); assay: inhibitors of rat Kvbeta2 reductase activity – biochemical, NADPH fluorescence, primary screen (AID 622;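 active means fluorescence slope higher than the sample average by over 3 SD, cut at about -0.22 in these data, passing the limit was not always enough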;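 further: slope of raw intensity against log time taken from 70 to 1610 s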); settings: recombinant KvBeta, 4-cyanobenzaldehyde reduction, at 10 µM, stronger effect = higher value
Chain of Voltage-gated potassium channel subunit beta-2 (Rattus norvegicus) (P62483 whole entry, looked up): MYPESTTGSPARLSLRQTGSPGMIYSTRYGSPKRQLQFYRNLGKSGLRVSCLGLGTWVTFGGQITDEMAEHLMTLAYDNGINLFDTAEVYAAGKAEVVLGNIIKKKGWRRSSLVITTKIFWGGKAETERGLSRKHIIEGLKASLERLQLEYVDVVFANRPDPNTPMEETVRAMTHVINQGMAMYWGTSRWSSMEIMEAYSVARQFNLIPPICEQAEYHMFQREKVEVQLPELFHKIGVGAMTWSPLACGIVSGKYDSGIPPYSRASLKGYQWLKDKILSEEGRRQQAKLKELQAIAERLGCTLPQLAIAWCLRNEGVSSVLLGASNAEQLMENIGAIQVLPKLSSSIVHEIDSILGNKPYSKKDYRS

[5] = biological target: Voltage-gated potassium channel subunit beta-2 (Rattus norvegicus) (UniProt P62483); assay: enhancers of rat Kvbeta2 NADPH turnover – biochemical, NADPH fluorescence, primary screen (AID 623;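 active means NADPH fluorescence slope more negative than the mean of all samples by about 3 SD, 99.7% confidence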;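 further: fluorescence intensity change per second fitted from 20 to 320 s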); settings: Recombinant KvBeta, NADPH fluorescence decrease slope, 10 min; at 10 µM; stronger effect = lower value
[6] = biological target: Alpha-2C adrenergic receptor (Homo sapiens) (UniProt P18825); assay: compounds altering alpha2C-coupled GIRK flux – cell-based, HEK293 alpha2C/GIRK1/2, thallium flux, primary screen (AID 624;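 active means fluorescence slope after compound addition differing from the mean of all screened samples at 99.7% confidence, in either direction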;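 further: slope of fluorescence ratio to pre-addition baseline per second over 15 to 24 s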); settings: thallium flux BTC fluorescence, at 10 µM, actives lie on both sides
Chain of Alpha-2C adrenergic receptor (Homo sapiens) (P18825 whole entry, looked up): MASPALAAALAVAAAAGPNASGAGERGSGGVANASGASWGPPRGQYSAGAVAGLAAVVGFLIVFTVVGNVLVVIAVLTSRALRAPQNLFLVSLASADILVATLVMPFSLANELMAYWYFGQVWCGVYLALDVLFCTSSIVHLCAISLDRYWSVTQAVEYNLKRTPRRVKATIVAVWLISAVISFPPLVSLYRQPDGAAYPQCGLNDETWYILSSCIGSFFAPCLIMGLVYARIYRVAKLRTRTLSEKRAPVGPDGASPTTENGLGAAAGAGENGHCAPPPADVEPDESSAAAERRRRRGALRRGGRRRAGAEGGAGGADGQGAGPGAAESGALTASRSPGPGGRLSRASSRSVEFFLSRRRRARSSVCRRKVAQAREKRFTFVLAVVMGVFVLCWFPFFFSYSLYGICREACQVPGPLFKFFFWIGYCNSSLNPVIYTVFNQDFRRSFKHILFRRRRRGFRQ

[7] = blockers of RIG-like receptor reporter activation – cell-based, Sendai virus stimulus, luciferase, 10K MLSCN set, TLR/RLR signaling modifier project, primary screen (AID 602276); settings: HEK293 RL24 IRF3 luciferase reporter, at 10 µM, stronger effect = higher value;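 further: firefly luciferase from ISG56 promoter only with Renilla not read in this screen; 0% = Sendai virus plus DMSO and 100% = medium plus DMSO without virus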
[8] = TLR3 IRF3 reporter activation blockers – cell-based, poly I:C stimulus, luciferase, 10K MLSCN set, primary screen (AID 602277;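 active means inhibition of the reporter signal at or above 50%; inactive means inhibition below 50%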); settings: HEK293-TLR3 RL24 IRF3 luciferase reporter, at 10 µM, stronger effect = higher value

Row | SMILES | cell count [1] | inhibition [1] | inhibition of aggregation [2] | nuclei count [2] [%] | inhibition [3] | nuclei count [3] [%] | fluorescence slope [4] | NADPH fluorescence slope [5] | slope [6] | inhibition [7] | inhibition [8]
1 | CC(C)=CC(=O)N1CCCc2ccccc21 | 308 | -2.8% (inactive) | -5.5% (inactive) | 84.6 | 3.3% (inactive) | 96.7 | -0.606 (inactive) | -2.8e-05 (inactive) | 0.00337 (inactive) | 16.7% (inactive) | 17% (inactive)
2 | CC(CCc1ccccc1)NC(=O)C1CCCN(c2nnc(-n3cccc3)s2)C1 (stereo not drawn) | 585 | 5.8% (inactive) | -2.5% (inactive) | 99.3 | -42.8% (inactive) | 102 | -0.57 (inactive) | -3.2e-05 (inactive) | 0.00444 (inactive) | 8.13% (inactive) | 18.5% (inactive)
3 | O=C(NCc1nc2ccccc2[nH]1)c1ccc(Cl)c(S(=O)(=O)N2CCCC2)c1 | 594 | -15.4% (inactive) | -35.2% (inactive) | 101 | 47% (inactive) | 112 | -0.531 (inactive) | 2.5e-05 (inactive) | 0.00466 (inactive) | -7.84% (inactive) | -15.6% (inactive)
4 | O=C(CCCCCn1c(=S)[nH]c2cc3c(cc2c1=O)OCO3)N1CCN(Cc2ccccc2)CC1 | 494 | 3% (inactive) | -11.1% (inactive) | 100 | -25.7% (inactive) | 113 | -0.476 (inactive) | 1.3e-05 (inactive) | 0.00605 (inactive) | -5.45% (inactive) | 15.2% (inactive)
5 | CC(C)N(C(=O)CSc1nnc(-c2cc3ccccc3cc2O)n1Cc1ccco1)C(C)C | 836 | 6.2% (inactive) | -6.1% (inactive) | 107 | 4.9% (inactive) | 102 | -0.47 (inactive) | -2.4e-05 (inactive) | 0.00627 (inactive) | -4.55% (inactive) | 7.55% (inactive)
6 | COc1ccc(NC(=O)CSc2nnc(-c3ccccc3C)n2C)cc1 | 661 | 1.6% (inactive) | 3.2% (inactive) | 121 | 81.4% (active) | 111 | -0.422 (inactive) | -3.9e-05 (inactive) | 0.0036 (inactive) | 5.44% (inactive) | 28.1% (inactive)
7 | O=C(CSc1ncnc2ccccc12)NCCCO | 458 | -11% (inactive) | -1.4% (inactive) | 104 | 7.4% (inactive) | 101 | -0.628 (inactive) | 8.9e-06 (inactive) | 0.00699 (inactive) | 15.3% (inactive) | 26.4% (inactive)
8 | O=S(=O)(Nc1nc2ccccc2nc1NCc1ccco1)c1cccs1 | 448 | -6.2% (inactive) | -18.2% (inactive) | 105 | -73.9% (inactive) | 120 | -0.298 (inactive) | -6.8e-05 (inactive) | 0.00495 (inactive) | 14.7% (inactive) | 14.6% (inactive)
9 | Cc1ccc(CNc2cc(-c3nn4c(C)nnc4s3)ccc2C)s1 | 679 | 8.6% (inactive) | -34.9% (inactive) | 2.1 | -76.3% (inactive) | 102 | -0.444 (inactive) | -1.1e-05 (inactive) | 0.00646 (inactive) | 5.73% (inactive) | 13.7% (inactive)
10 | CC(=O)N1CCN=C1SCc1ccc(Br)cc1 | 442 | 14.5% (inactive) | 15.2% (inactive) | 95.1 | 39.5% (inactive) | 98.6 | -0.632 (inactive) | -9.6e-06 (inactive) | 0.00733 (inactive) | -0.301% (inactive) | 22.3% (inactive)
11 | COc1ccccc1C(=O)N1CCN=C1SCc1cccnc1 | 266 | -0.3% (inactive) | -22.1% (inactive) | 103 | 0.7% (inactive) | 97.2 | -0.595 (inactive) | -3.9e-05 (inactive) | 0.00599 (inactive) | -7.45% (inactive) | 6.88% (inactive)
12 | O=C(NCc1ccco1)c1cc2cc3ccc(Cl)cc3nc2o1 | 198 | -4.9% (inactive) | 12.7% (inactive) | 105 | -23.3% (inactive) | 118 | -0.489 (inactive) | -3.4e-05 (inactive) | 0.00854 (inactive) | -5.73% (inactive) | -43.3% (inactive)
13 | COCC(=O)Nc1c(C(=O)Nc2ccccc2OC)oc2ccccc12 | 602 | -5.9% (inactive) | 11.9% (inactive) | 99.1 | 2.5% (inactive) | 60.9 | -0.318 (inactive) | 1.2e-05 (inactive) | 0.00625 (inactive) | -4.76% (inactive) | 11.5% (inactive)
14 | COc1ccc(NC(=O)CN(c2ccc(C)cc2)S(C)(=O)=O)c(OC)c1 | 498 | 10.1% (inactive) | -0.7% (inactive) | 92.5 | -180% (inactive) | 139 | -0.392 (inactive) | -6e-05 (inactive) | 0.0037 (inactive) | 4.75% (inactive) | 25.6% (inactive)
15 | Cn1c(C(=O)Nc2ccc3c(c2)OCO3)cc2c(=O)n(C)c3ccccc3c21 | 683 | 7% (inactive) | -6.4% (inactive) | 104 | -20.2% (inactive) | 104 | -0.264 (inactive) | -2.8e-06 (inactive) | 0.00554 (inactive) | -13.1% (inactive) | -11.2% (inactive)
16 | Cc1cc(Cl)ccc1OCCCC(=O)NO | 375 | 0.8% (inactive) | -15% (inactive) | 65.5 | -31.4% (inactive) | 108 | -0.31 (inactive) | -1.1e-05 (inactive) | 0.00525 (inactive) | 9.52% (inactive) | -4.29% (inactive)
17 | O=C(Cn1cnc2ccccc2c1=O)NCCC(=O)N1CCN(c2ccccc2)CC1 | 383 | -10.7% (inactive) | 8.8% (inactive) | 99.4 | 12.8% (inactive) | 95.3 | -0.405 (inactive) | -9.9e-05 (inactive) | 0.0056 (inactive) | 15.8% (inactive) | 23.6% (inactive)
18 | Cc1cccc(Cn2c(SCCN3CCCCC3)nc3c2c(=O)[nH]c(=O)n3C)c1 | 497 | 6.4% (inactive) | -13.5% (inactive) | 82.4 | 1.7% (inactive) | 95.1 | -0.442 (inactive) | 3.2e-05 (inactive) | 0.00451 (inactive) | -12% (inactive) | 3.02% (inactive)
19 | O=C(NCC(F)(F)F)Nc1cccnc1 | 309 | 6.5% (inactive) | -5.6% (inactive) | 100 | -117% (inactive) | 119 | -0.318 (inactive) | -5.2e-05 (inactive) | 0.00372 (inactive) | -2.55% (inactive) | 3.81% (inactive)
20 | O=C1NC2=C(C(=O)CCC2)C(c2ccc3ncccc3c2)N1 (stereo not drawn) | 513 | 1.5% (inactive) | 1.9% (inactive) | 126 | -13.9% (inactive) | 116 | -0.541 (inactive) | -5e-05 (inactive) | 0.00696 (inactive) | 9.39% (inactive) | 8.99% (inactive)
21 | C=CCSC1=C(C#N)C(c2ccccc2OCC)CC(=O)N1 (stereo not drawn) | 328 | -4.1% (inactive) | 12.8% (inactive) | 99 | 12.5% (inactive) | 105 | -0.306 (inactive) | 1.7e-05 (inactive) | 0.00314 (inactive) | 6.62% (inactive) | 24.6% (inactive)
22 | O=C(c1cnn2c1NC(c1ccco1)CC2C(F)(F)F)N1CCN(c2cccc(Cl)c2)CC1 (stereo not drawn) | 313 | -3.8% (inactive) | -7.8% (inactive) | 114 | -38.6% (inactive) | 126 | -0.382 (inactive) | -6e-05 (inactive) | 0.00418 (inactive) | 46.3% (inactive) | 19.8% (inactive)
23 | O=C(NC1CCCc2ccccc21)c1ccc(CNc2c(N3CCOCC3)c(=O)c2=O)cc1 (stereo not drawn) | 644 | -3.4% (inactive) | 36.3% (active) | 51.3 | -52.7% (inactive) | 108 | -0.55 (inactive) | -2.5e-06 (inactive) | 0.00556 (inactive) | 12.8% (inactive) | 27% (inactive)
24 | CCCOc1ccc(C2C(C(=O)OC)=CN(CCOC)C=C2C(=O)OC)cc1 | 356 | -11.3% (inactive) | -4.7% (inactive) | 116 | -128% (inactive) | 111 | -0.251 (inactive) | 1.3e-05 (inactive) | 0.00618 (inactive) | 15.3% (inactive) | 27.8% (inactive)
25 | CCOC(=O)c1c(C)oc2c1c(C(c1ccncc1)N1CCOCC1)c(O)c1ccccc12 (stereo not drawn) | 827 | -7.9% (inactive) | -6.4% (inactive) | 101 | -21.1% (inactive) | 107 | -0.594 (inactive) | 2.5e-05 (inactive) | 0.00459 (inactive) | -6.32% (inactive) | -31.2% (inactive)
26 | O=C(CCNS(=O)(=O)c1ccc(Cl)cc1)NCc1ccccn1 | 609 | -21.1% (inactive) | 5.7% (inactive) | 78.6 | 0.3% (inactive) | 101 | -0.318 (inactive) | 8.2e-06 (inactive) | 0.00312 (inactive) | 17.1% (inactive) | 21.6% (inactive)
27 | O=C(C1CCN(c2nnc(-n3cccc3)s2)CC1)N1CCOCC1 | 661 | -2.9% (inactive) | 6.4% (inactive) | 123 | -50.3% (inactive) | 102 | -0.418 (inactive) | -4.1e-05 (inactive) | 0.00592 (inactive) | 7.65% (inactive) | 18% (inactive)
28 | CC(=O)Nc1ccc(S(=O)(=O)Nc2nc3ccccc3nc2N2CCCC2)cc1 | 369 | 3.2% (inactive) | 10.6% (inactive) | 106 | -42.3% (inactive) | 128 | -0.593 (inactive) | 2.1e-06 (inactive) | 0.00326 (inactive) | 20.8% (inactive) | 21.3% (inactive)
